# Test results from the supplement of paper PMC6555819.
# System: VDR:RXRa (NR concentration 270 nM, RXRa partner concentration 90 nM)
# Assay: PBM binding z-score (relative to random genomic background probes); higher = stronger binding; sequences stand for … in GC…GCGATTGACAGCGTAGAATGAAGG
# Experimental: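 Protein-binding microarray (Agilent 4x180K custom design, double-stranded 60-nt probes: 5' GC cap, 34-nt variable region, 24-nt constant primer region; full probe sequence given). Purified or IVT nuclear receptor:RXRα heterodimers (3:1 NR:RXRα, mostly 270:90 nM) or homodimers were incubated for 1 h in PBS with 2% milk and no ligand, then detected with Alexa488 antibodies. Fluorescence from o1-orientation probes (~5 replicates averaged) was converted to z-scores against 500 random hg19 background probes. Variable regions are seed direct-repeat (DR0–DR5) sites, all their single-nucleotide variants and half-site ablations.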
row,Sequence,PBM binding z-score
1,CCTGCTAGGTGATGGTCAGCTAATCTACAGTATG,-0.759
2,TCTTGTAGATCAAGCAGATTAAGAAAGCCTGAGT,0.437
3,GCTGCTAGGGCAACTGATGGTCAGCTAAAGCTCG,-0.881
4,ACTCGGACGACAAAGGTCAGAGCTACGCCAGTGA,2.76
5,CTCGAAAGGTCGGTTGAGGTGAGTCTACGGATAA,2.45
6,CGTCCAAGGTCATAGGAAGTCAGTGAAGACAGAT,4.21
7,CGTCCAAGGTCAGCAGGTCATTGAAAGCGACGTG,4.67
8,ATGGAAAGGTCGAAGGTGAGTATACCCACCCGAA,2.81
9,TGAGACAGGTGAAGGTAACTCAGGTACGCAGTCG,-0.109
10,TCTTGTAGATCAATAGAGGTTTAGAAAGTGCGCT,0.618
11,CCTACTGGGCCACAAAAGGTCATTGATTCAGTGA,3.98
12,GCGAGTGGGGCAAAGCAGGTTACCATAAGGTTGG,0.296
13,TCATATAGGTAAATGGTGAAAGTCGGTGTGGTAA,0.561
14,GCTCGGAGGACAAGGTCAGCGCTTTGTCCGTAGA,1.88
15,TCTGCTAGTTCAACGATGGTCAGCTAATCTGCTA,0.196
16,CCTACTGGGCCATCAGGTCACTGATATCAACGTT,1.34
17,GGAACGAGGGCAACTTGATAGCAGAGTTTGATGG,0.718
18,TTACCAAGGTGAGCTGAGGTCGGTGATCCAACTC,1.26
19,CCTGCTAGGTCAATGGTCAGGTAAAGCAGCTCGC,0.722
20,GCTGGTTGGTCAGTAAAAGGTCACACACCGGTCG,4.02

row,Sequence,PBM binding z-score
1,CCTCGGAGGACAACAGGAGGACAGAGCTGCCAGA,-0.461
2,ACTAGCAGGCCAAGTTTGGGTCACTAAAACAAAG,0.553
3,CAAACTCGGTCAAGAGGTCAAAGTCCGCTTCCCG,5.41
4,AGAATGAGGTTATACGTAGATCAAGGAAGAAAGT,1.33
5,ACTAGCCGGCCAAGTTTGGGTCACTCAAACAAAG,0.6
6,CAAATTAGGTCACAGAGGTCAAAGTCCGTGCGTA,8.12
7,TCTAGTTGGTCAAAGGACACACACTCGAAATGCG,1.05
8,TCTAGTTGGTCACGGAGGTCACACATGACGGGTA,5.83
9,CCTAGTTGGTCAGGACGTCACACACCGGATATGA,0.236
10,TCTTGTAGATCAACAGGAGGGTAAGAAAGATCGA,0.029
11,TAGCCTAGGTCTTGGGCCAGTATACCACGCGAAC,-0.455
12,GCAGACAGGTGAAACGCAGGTATCTCAGGGTGGC,-0.475
13,ATCTCTAGGGAAAGTTCAGTGAAAGATCGATAGA,1.12
14,TCTCGGAAGACACGAAGGTCAGAGCTTTCCAGAG,1.08
15,GCTCGGAGGACAAGGTCAGTGCTTTGTCCGTAGA,1.19
16,CATACAGGGTCAGCTAGGCCATAGTAGGGACGGC,4.92
17,CGTCGAAGTTCAACTAAGGTAACGTAAAGCACGC,3.43
18,TCTATTAGCTGAAGGGCAACCGACGAGTCCGTTT,0.475
19,CGTCCAAGGTCATAGGAGGTCAGTCAAGACAGAT,6.72
20,GCTGCTAGCTCAGGTTGGTCAGCTAACGGGTACG,-0.71
